Test [1] deals with Rho-associated protein kinase 1 (Homo sapiens) (UniProt Q13464). The settings on record: at 1 µM.
The target in test [2] is Rho-associated protein kinase 2 (Homo sapiens) (UniProt O75116). The settings on record: at 0.1 µM.
For test [3] the target is unchanged. As to conditions: at 1 µM.
The target of test [4] is Ribosomal protein S6 kinase alpha-1 (Homo sapiens) (UniProt Q15418). The settings on record: at 0.1 µM.
Test [5] shares this target. As to conditions: at 1 µM.
Test [6] has as its target Ribosomal protein S6 kinase alpha-3 (Homo sapiens) (UniProt P51812). The settings on record: at 0.1 µM.
The target is the same in test [7]. As to conditions: at 1 µM.
Test [8] has as its target Ribosomal protein S6 kinase alpha-2 (Homo sapiens) (UniProt Q15349). The settings on record: at 0.1 µM.
Test [9] shares this target. The settings on record: at 1 µM.
Test [10] has as its target Ribosomal protein S6 kinase alpha-6 (Homo sapiens) (UniProt Q9UK32). As to conditions: at 0.1 µM.
The target is the same in test [11]. The settings on record: at 1 µM.
Test [12] concerns the target T1, Serine/threonine-protein kinase Sgk1 (Homo sapiens) (UniProt O00141).
T1 sequence (whole entry): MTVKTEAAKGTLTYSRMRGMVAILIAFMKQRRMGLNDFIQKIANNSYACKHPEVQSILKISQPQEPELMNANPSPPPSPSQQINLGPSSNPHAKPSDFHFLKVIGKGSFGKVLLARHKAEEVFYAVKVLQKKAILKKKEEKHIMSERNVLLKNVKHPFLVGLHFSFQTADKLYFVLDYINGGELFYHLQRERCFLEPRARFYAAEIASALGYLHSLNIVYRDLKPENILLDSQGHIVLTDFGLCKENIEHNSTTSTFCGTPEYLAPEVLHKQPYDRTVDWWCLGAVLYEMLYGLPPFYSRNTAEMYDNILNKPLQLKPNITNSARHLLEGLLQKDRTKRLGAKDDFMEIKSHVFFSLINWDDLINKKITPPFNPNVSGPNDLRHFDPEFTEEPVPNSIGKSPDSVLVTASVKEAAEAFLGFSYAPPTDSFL
The settings on record: at 0.1 µM.

The target of test [13] is T1, Serine/threonine-protein kinase Sgk1 (Homo sapiens). The settings on record: at 1 µM.
In test [14] the target is T2, Serine/threonine-protein kinase Sgk2 (Homo sapiens) (UniProt Q9HBY8).
T2 sequence (whole entry): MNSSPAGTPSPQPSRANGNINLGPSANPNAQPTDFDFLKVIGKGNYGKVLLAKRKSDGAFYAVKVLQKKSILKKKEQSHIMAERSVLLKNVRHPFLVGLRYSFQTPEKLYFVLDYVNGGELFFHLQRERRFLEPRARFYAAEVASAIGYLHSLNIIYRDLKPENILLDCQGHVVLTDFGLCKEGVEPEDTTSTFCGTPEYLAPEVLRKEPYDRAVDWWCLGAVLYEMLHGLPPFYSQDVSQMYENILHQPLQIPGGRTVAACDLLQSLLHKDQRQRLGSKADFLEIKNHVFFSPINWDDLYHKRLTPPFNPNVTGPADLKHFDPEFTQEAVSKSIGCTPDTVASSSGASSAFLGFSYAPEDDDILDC
The settings on record: at 0.1 µM.

For test [15], the target named is T2, Serine/threonine-protein kinase Sgk2 (Homo sapiens). As to conditions: at 1 µM.
Test [16] addresses T3, Serine/threonine-protein kinase Sgk3 (Homo sapiens) (UniProt Q96BR1).
T3 sequence (whole entry): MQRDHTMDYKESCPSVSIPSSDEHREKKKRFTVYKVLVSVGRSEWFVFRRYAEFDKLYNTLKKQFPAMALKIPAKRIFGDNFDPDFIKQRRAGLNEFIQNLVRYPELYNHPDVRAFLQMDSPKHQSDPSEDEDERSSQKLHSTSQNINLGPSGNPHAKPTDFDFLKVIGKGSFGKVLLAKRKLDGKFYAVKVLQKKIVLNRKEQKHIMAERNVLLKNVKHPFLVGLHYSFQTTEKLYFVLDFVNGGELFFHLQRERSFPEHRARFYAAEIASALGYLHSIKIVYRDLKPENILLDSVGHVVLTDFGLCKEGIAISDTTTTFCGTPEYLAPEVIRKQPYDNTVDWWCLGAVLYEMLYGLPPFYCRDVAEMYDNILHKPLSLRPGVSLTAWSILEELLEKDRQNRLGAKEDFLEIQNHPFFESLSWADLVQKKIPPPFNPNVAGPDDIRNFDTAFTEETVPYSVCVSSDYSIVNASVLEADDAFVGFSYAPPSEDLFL
The settings on record: at 0.1 µM.

Test [17] deals with T3, Serine/threonine-protein kinase Sgk3 (Homo sapiens). As to conditions: at 1 µM.
The target of test [18] is 5'-AMP-activated protein kinase catalytic subunit alpha-1 (Homo sapiens) (UniProt Q13131). The settings on record: at 0.1 µM.
Test [19] shares this target. As to conditions: at 1 µM.
Test [20] deals with 5'-AMP-activated protein kinase catalytic subunit alpha-2 (Homo sapiens) (UniProt P54646). The settings on record: at 0.1 µM.

Ribosomal protein S6 kinase alpha-2 (Homo sapiens), sequence (Q15349 whole entry): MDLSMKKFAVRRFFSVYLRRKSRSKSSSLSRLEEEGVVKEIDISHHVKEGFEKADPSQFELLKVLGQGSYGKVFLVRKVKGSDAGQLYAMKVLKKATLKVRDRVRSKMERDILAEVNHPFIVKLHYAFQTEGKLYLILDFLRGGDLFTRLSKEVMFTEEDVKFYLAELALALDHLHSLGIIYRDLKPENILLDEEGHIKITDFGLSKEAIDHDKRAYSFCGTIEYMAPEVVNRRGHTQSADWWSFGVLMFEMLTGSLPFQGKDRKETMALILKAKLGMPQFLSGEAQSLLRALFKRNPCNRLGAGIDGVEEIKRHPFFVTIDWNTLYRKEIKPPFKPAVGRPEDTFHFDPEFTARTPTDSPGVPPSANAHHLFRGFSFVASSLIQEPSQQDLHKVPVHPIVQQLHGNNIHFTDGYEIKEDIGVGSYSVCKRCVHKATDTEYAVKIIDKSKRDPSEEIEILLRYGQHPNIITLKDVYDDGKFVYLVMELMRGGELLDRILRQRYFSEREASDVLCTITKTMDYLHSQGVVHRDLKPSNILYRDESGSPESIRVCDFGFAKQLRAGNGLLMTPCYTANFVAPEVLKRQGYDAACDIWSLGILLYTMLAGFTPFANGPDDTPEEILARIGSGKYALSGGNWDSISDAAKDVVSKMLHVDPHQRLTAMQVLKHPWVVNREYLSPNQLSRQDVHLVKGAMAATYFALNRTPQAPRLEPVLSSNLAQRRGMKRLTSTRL
Rho-associated protein kinase 2 (Homo sapiens), sequence (O75116 whole entry, looked up): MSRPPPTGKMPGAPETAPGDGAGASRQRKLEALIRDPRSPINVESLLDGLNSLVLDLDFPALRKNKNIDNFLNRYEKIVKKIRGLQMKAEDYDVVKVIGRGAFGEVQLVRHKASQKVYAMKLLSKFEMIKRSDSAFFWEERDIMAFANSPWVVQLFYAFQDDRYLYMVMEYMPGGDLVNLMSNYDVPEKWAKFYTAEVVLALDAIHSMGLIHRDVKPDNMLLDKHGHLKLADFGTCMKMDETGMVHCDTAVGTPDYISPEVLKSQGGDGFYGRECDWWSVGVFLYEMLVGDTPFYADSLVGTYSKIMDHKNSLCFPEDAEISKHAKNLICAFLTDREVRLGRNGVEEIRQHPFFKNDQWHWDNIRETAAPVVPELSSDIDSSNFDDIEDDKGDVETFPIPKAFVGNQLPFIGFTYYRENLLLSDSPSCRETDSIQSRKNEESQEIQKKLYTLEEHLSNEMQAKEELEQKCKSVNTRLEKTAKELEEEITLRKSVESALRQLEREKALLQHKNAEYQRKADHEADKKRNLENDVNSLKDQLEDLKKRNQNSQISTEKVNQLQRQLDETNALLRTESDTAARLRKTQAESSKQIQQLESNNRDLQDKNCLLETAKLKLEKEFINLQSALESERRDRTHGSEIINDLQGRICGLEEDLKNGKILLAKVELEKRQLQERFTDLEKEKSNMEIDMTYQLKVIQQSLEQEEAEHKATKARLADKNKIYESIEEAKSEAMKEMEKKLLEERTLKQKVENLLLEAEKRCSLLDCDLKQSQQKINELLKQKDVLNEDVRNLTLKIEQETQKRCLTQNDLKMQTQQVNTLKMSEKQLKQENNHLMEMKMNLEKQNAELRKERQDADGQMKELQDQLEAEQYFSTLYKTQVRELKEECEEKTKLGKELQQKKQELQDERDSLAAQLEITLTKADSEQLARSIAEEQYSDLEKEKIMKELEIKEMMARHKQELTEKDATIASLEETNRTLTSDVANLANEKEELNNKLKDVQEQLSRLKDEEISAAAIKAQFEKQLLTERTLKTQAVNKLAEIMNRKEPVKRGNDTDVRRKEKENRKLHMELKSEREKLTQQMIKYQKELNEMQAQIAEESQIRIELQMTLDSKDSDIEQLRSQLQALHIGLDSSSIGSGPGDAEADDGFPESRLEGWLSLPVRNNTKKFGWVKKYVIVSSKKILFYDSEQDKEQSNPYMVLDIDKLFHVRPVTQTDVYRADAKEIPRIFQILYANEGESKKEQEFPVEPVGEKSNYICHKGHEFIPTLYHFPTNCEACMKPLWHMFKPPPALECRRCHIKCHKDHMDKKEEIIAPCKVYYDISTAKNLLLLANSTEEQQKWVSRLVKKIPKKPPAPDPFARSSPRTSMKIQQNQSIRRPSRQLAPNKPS
Rho-associated protein kinase 1 (Homo sapiens), sequence (Q13464 2-1354 limits assumed): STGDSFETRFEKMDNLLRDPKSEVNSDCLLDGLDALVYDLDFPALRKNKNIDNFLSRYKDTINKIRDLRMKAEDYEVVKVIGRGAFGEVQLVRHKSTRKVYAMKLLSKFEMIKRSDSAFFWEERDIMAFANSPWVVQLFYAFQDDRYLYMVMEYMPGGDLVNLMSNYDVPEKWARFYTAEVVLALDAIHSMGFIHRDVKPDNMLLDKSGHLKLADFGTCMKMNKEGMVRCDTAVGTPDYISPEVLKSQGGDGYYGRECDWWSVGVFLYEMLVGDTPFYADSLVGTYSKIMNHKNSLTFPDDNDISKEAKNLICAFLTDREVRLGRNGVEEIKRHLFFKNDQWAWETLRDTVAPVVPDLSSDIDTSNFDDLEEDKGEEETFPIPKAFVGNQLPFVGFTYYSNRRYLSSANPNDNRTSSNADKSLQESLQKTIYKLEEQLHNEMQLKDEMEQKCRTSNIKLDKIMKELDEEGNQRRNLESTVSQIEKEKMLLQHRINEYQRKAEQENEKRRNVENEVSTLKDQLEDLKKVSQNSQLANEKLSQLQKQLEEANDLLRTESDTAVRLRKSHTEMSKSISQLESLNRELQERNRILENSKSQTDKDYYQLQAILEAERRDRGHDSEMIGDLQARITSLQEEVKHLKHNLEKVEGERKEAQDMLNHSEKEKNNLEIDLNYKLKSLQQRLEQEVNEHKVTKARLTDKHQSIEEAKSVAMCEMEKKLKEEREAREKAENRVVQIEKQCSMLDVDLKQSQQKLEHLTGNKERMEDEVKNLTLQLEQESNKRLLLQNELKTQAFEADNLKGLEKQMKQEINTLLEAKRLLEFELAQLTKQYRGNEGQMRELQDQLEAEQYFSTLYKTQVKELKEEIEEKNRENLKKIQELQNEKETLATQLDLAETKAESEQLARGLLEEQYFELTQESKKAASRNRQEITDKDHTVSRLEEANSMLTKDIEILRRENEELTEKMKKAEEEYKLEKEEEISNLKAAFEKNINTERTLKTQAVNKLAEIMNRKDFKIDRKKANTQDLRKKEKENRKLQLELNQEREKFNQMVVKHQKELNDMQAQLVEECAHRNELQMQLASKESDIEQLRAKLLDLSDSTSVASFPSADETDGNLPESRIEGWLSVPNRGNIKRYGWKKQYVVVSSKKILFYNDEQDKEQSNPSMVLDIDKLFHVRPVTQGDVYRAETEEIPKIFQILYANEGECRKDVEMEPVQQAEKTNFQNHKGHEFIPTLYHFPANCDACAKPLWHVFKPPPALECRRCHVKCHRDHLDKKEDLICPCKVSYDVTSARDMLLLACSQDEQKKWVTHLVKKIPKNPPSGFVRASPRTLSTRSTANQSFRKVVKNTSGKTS
Ribosomal protein S6 kinase alpha-6 (Homo sapiens), sequence (Q9UK32 whole entry): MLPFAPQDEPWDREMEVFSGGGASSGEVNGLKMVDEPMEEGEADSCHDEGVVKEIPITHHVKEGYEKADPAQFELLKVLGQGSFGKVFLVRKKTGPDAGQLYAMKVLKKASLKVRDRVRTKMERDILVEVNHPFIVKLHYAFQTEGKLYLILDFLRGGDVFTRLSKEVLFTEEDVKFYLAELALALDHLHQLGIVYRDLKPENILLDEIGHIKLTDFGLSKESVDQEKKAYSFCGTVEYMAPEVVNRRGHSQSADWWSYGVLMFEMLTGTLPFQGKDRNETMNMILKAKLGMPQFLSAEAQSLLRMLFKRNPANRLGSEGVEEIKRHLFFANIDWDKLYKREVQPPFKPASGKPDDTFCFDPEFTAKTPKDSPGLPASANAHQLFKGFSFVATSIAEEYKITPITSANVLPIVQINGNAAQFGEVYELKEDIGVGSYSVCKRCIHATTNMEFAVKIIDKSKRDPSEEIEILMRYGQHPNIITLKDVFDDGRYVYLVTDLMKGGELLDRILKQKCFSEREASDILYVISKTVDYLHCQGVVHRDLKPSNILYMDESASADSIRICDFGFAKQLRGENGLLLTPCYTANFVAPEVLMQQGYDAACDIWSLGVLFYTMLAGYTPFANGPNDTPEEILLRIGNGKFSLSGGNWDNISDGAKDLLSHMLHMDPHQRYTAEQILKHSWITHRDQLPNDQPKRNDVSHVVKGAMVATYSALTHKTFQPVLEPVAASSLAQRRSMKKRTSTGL
Ribosomal protein S6 kinase alpha-3 (Homo sapiens), sequence (P51812 whole entry): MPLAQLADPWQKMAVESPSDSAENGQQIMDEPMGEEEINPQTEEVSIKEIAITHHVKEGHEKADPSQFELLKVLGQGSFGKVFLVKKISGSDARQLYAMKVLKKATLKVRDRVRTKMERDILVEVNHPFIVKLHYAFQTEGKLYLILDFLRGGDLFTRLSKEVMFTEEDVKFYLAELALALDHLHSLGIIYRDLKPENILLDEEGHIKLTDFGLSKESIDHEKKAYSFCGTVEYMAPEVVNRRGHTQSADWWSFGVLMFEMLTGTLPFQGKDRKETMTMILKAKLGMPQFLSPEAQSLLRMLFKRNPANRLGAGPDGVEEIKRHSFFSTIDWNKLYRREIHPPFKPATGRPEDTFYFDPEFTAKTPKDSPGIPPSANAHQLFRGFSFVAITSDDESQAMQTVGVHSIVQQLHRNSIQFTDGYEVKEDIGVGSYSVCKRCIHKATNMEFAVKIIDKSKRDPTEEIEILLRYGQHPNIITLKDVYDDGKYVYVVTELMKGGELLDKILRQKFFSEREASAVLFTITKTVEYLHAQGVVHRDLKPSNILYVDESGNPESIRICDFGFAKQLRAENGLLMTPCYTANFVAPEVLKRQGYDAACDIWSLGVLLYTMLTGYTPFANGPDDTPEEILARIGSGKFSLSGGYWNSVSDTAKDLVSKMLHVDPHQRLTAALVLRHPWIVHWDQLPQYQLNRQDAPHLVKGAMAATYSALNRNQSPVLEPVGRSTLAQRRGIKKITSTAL

In the case of `CNC(=O)c1cncc(/C=C/c2c(Cl)cccc2Cl)c1`, the inhibition in test [1] stood at 1.88%; in [2], 0.61%; in [3], 1.93%; in [4], 1.04%; in test [5], 4.53%; in [6], 0.14%. In addition, the inhibition in test [7] was 1.94%; in test [8], 1.97%; in [9] it was 2.54%; in test [10] it was 0.73%; in test [11], 1.63%; in test [12], -0.87%. In addition, the inhibition in [13] is -0.45%; in [14], 0.49%; in test [15], 0.48%; in test [16] it was 1.43%; in test [17] it was 2.18%; in test [18], 2.85%. Besides, the inhibition amounted to 3.59% in test [19] and 6.15% in test [20].
Take `CS(=O)(=O)CCN(CC#N)Cc1ccc(-c2ccc3ncnc(Nc4ccc(OCc5cccc(F)c5)c(Cl)c4)c3c2)o1`: the inhibition was 1.43% in test [1]; 0.1% in [2]; 0.19% in test [3]; -0.47% in test [4]; -0.29% in [5]; -1.25% in test [6]. Also, the inhibition in test [7] was -1.73%; in test [8], 0.79%; in [9], 0.34%; in test [10], -0.25%; in test [11], -0.88%; in test [12], 3.63%. Also, the inhibition in test [13] is 0.86%; in test [14], 1.72%; in test [15], -1.45%; in [16] it was 0.78%; in [17], 3.35%; in test [18], 3.45%. Besides, the results for the inhibition in [19] and in test [20] were 0.16% and 3.89%, respectively.
On to `c1cnn2ncc(-c3ccnc(Nc4ccc5c(c4)OCCO5)n3)c2c1`, for which the inhibition in test [1] was found to be 9.73%; in test [2] it was 4.95%; in test [3], 19.1%; in test [4], 2.62%; in test [5], 7.26%; in test [6], 0.94%. The inhibition came out at 4.28% in [7]; 2.89% in test [8]; 4.85% in test [9]; 3.28% in [10]; 9.17% in test [11]; 2.25% in test [12]. In addition, the inhibition in test [13] is 7.34%; in test [14], 6.82%; in [15], 1.72%; in test [16], 2.27%; in [17], -0.29%; in [18], 4.61%. Further, the inhibition in test [19] turned out to be 11.6%; in [20] it was 1.53%.
Consider `Cc1cccc(-c2n[nH]cc2-c2ccc3ncccc3n2)n1`, for which the inhibition is -0.22% in [1]; 0.72% in [2]; -0.18% in test [3]; -0.36% in [4]; 0.1% in test [5]; 1.16% in test [6]. The inhibition in test [7] turned out to be 1.24%; in [8], 0.29%; in test [9] it was 1.84%; in [10], 0.98%; in test [11] it was 1.71%; in test [12] it was 0.86%. Also, the inhibition in test [13] is 1.34%; in test [14], 0.23%; in [15], 0.54%; in [16], 0.78%; in test [17] it was -0.02%; in test [18], 1.82%. The inhibition in [19] worked out at 0.12%; in [20], 0.85%.
For the compound `Nc1nc(-c2ccc3c(c2)C(=Cc2cc(Br)c(O)c(Br)c2)C(=O)N3)cs1`, the inhibition in test [1] was -0.02%; in test [2] it was -0.52%; in test [3], 2.2%; in [4], -0.32%; in test [5] it was 4.1%; in test [6], -0.26%. The inhibition was 1.6% in [7]; -0.77% in test [8]; 1.44% in test [9]; -0.07% in test [10]; 2.87% in test [11]; 0.99% in test [12]. Further, the inhibition in test [13] was 0.56%; in test [14], 0.38%; in test [15] it was 2.1%; in [16] it was -0.67%; in test [17], -0.04%; in [18] it was -0.3%. Further, the inhibition in [19] was 6.79%; in test [20], 3.28%.
Take `O=C1NC(=O)C(c2cccc(Cl)c2)=C1Nc1ccc(O)c(Cl)c1`: the inhibition in test [1] was 0.49%; in test [2], -0.28%; in test [3] it was -2.05%; in [4] it was 1.2%; in [5], 7.59%; in [6], 1.93%. The inhibition in test [7] came out at 14.1%; in test [8], 3.16%; in test [9] it was 19.8%; in test [10] it was 3.63%; in test [11], 21.5%; in test [12], 2.17%. For the same compound, the inhibition in test [13] was 0.01%; in test [14], 0.49%; in test [15] it was 3.67%; in test [16] it was -0.12%; in test [17], -0.88%; in test [18] it was 1.08%. The inhibition in [19] came to 8.5%; in [20], 0.44%.

What is called inhibition is the change of the read-out against control, counted positive when it falls.
